From PubChem BioAssay (NCATS)
Unmarked numbers belong to inactive results. Records with an inconclusive call do not appear. Activity calls are given as the source filed them. Unless noted, the call rests on the fitted dose curve; in most records, active means well fitted curve in the direction sought with a large enough effect; inconclusive means small, poorly fitted or top-dose-only effect, or another doubt; inactive means no such curve, though single readings can be large; an effect the other way counts as inactive or inconclusive.

target: Alpha-galactosidase (Coffea arabica) (UniProt Q42656); assay: Counterscreen for Glucocerebrosidase Inhibitors: qHTS Assay for Coffee Bean alpha-Galactosidase at pH 4.5 (AID 957); details: purified coffee bean alpha-galactosidase, fluorogenic substrate; series mostly up to 76.9 µM; activity change, negative = inhibition: at the top concentration;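 further: plate controls were enzyme alone for no effect and no enzyme for full effect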
Summary of the method: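 Quantitative HTS of compounds (0.7 nM to 77 uM) against coffee bean alpha-galactosidase at pH 4.5, measuring 4-methylumbelliferone fluorescence released from 80 uM substrate.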

Chain of Alpha-galactosidase (Coffea arabica) (Q42656 whole entry, looked up): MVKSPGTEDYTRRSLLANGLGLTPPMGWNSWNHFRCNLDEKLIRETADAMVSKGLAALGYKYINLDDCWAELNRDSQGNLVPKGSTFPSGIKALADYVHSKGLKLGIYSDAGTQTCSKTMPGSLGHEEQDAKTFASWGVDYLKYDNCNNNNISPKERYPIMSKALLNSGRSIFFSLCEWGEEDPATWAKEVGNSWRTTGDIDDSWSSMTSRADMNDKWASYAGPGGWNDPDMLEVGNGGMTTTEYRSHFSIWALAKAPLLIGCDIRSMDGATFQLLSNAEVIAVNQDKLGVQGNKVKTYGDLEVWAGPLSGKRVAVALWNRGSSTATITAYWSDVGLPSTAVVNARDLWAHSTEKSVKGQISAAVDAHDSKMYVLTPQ

SMILES | activity change, negative = inhibition | outcome
COCCCCC(=NOCCN)c1ccc(C(F)(F)F)cc1 | 0.548% | 
C=C[C@H]1CN2CC[C@@H]1C[C@@H]2[C@@H](O)c1ccnc2ccc(OC)cc12 |  | inactive
NC[C@@H]1O[C@H](C23CC4CC(CC(C4)C2)C3)Cc2c1ccc(O)c2O | 1.97% | 
CCN(CC)CCCCCCCCOC(=O)c1cc(OC)c(OC)c(OC)c1 | -6.09% | 

target: Alpha-galactosidase (Coffea arabica) (UniProt Q42656); assay: Counterscreen for Glucocerebrosidase Inhibitors: qHTS Assay for Coffee Bean alpha-Galactosidase at pH 5.9 (AID 998); details: coffee bean alpha-galactosidase enzyme assay; series mostly up to 76.9 µM; activity, negative = inhibition: at the top concentration;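 further: plate controls were uninhibited enzyme for no effect and no-enzyme basal signal for full effect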
Summary of the method: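 Fluorogenic 4-MU substrate hydrolysis, 80 uM substrate and 2 nM coffee bean alpha-galactosidase, pH 5.9 citrate buffer, 20 min at room temperature, then NaOH/glycine stop. Titration 0.7 nM–77 uM, normalized to no-enzyme and enzyme controls, AC50 via Hill equation.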

SMILES | activity, negative = inhibition | outcome
COCCCCC(=NOCCN)c1ccc(C(F)(F)F)cc1 | -4.63% | 
C=C[C@H]1CN2CC[C@@H]1C[C@@H]2[C@@H](O)c1ccnc2ccc(OC)cc12 |  | inactive
NC[C@@H]1O[C@H](C23CC4CC(CC(C4)C2)C3)Cc2c1ccc(O)c2O | 3.65% | 
CCN(CC)CCCCCCCCOC(=O)c1cc(OC)c(OC)c(OC)c1 | -2.87% | 

test system: not listed separately; assay: qHTS for Inhibitors of the Functional Ribonucleoprotein Complex (vRNP) of Lassa (LASV) Arenavirus: LASV Primary Screen - GLuc reporter signal (AID 1347082; calls by dose curve; tested in HEK293 reporter line; further: nearly all actives have a fitted effect of over 60% in size; further: potency means the concentration at half of the fitted maximal effect; on activity change, negative = inhibition: on the % scale 0 is the no-effect control and ±100 the full control effect); details: LASV minigenome vRNP, Gaussia luciferase reporter; series mostly up to 57.5 µM; activity change, negative = inhibition: at the top concentration

SMILES | Potency | activity change, negative = inhibition
COc1cc(O)c2c(c1)C1OC1C[C@H](O)[C@H](O)C(=O)C=CC[C@H](C)OC2=O (stereo partly drawn) | 34.3 µM (active) | 
Cc1cccc(-c2[nH]c(C(C)(C)C)nc2-c2ccc3c(c2)OCO3)n1 | 10.9 µM (active) | 
CCNC(=O)c1cc2c(-c3cc(OCCN4CCCC4)c(Cl)cc3Cl)nc(N)nc2s1 | 4.85 µM (active) | 
CC(C)(C)Cn1c(N)nc2ccc(-c3[nH]c(C(C)(C)C)nc3-c3ccc(F)cc3)nc21 |  | -30.3%
C[C@]12C=CC(=O)C=C1CC[C@@H]1[C@@H]2CC[C@]2(C)C(=O)CC[C@@H]12 |  | 4.12%
CCCCCC[C@@H](O)C/C=C\CCCCCCCC(=O)O |  | 0.754% [at 115 µM]
Nc1ncnc2c1ncn2[C@@H]1O[C@H](CO)C[C@@H]1O |  | 15.2%
CC(=O)O[C@@H]1/C=C/[C@](C)(O)C[C@@H](C)C/C=C/[C@H]2[C@H](O)C(C)=C(C)[C@H]3[C@H](Cc4ccccc4)NC(=O)[C@@]123 |  | 51.1%
COc1cc2c(cc1OC)CN(CCc1ccc(NC(=O)c3cc(OC)c(OC)cc3NC(=O)c3cnc4ccccc4c3)cc1)CC2 |  | -31.9%
COc1c2ccoc2c(OC[C@@H](O)C(C)(C)OC)c2oc(=O)ccc12 |  | -0.132%
Cc1ncc(C[n+]2csc(CCO)c2C)c(N)n1 |  | -22.4% [at 115 µM]
CN(C)Cc1cccc(N=C(c2ccccc2)c2c(O)[nH]c3cc(C(=O)N(C)C)ccc23)c1 |  | -33.5%
C[C@]1(c2nc3c(C(N)=O)cccc3[nH]2)CCCN1 |  | -13.1%
CC(C)(N)c1ccc(-c2nc3ccccc3nc2-c2ccccc2)cc1 |  | -35%
COCCCCC(=NOCCN)c1ccc(C(F)(F)F)cc1 |  | 3.46%
Cc1cc(OCCCS(C)(=O)=O)cc(C)c1-c1cccc(COc2ccc3c(c2)OC[C@H]3CC(=O)O)c1 |  | -4.52%
COc1ccc(-c2cc3c(C)nc(N)nc3n(C3CCC(OCCO)CC3)c2=O)cn1 (stereo not drawn) | 0.153 µM (active) | 
COc1ccc(CCC(=O)c2c(O)cc(O[C@@H]3O[C@H](CO)[C@@H](O)[C@H](O)[C@@H]3O[C@@H]3O[C@@H](C)[C@H](O)[C@@H](O)[C@@H]3O)cc2O)cc1O | 7.69 µM (active) | 
C=CCNc1c(O)cc2c(O)c1C[C@@H](C)C[C@H](OC)[C@@H](O)[C@@H](C)C=C(C)[C@H](OC(N)=O)[C@@H](OC)C=CC=C(C)C(=O)N2 | 10.9 µM (active) | 
COc1cc2ncn(-c3cc(OCc4ccccc4S(C)(=O)=O)c(C#N)s3)c2cc1OC |  | -33.5%
COc1ccc(-c2cc3nccn3c(Nc3ncccc3C(N)=O)n2)cc1OC |  | 0.499%
COc1cccc2c1cc([N+](=O)[O-])c1c(C(=O)O)cc3c(c12)OCO3 |  | 3.1%
CCCCCCCCCCCCCCCC(N)=O |  | 1.8% [at 5.82 µM]
C=C(C)[C@@]12OC3(c4ccccc4)O[C@@H]1[C@@H]1[C@@H]4O[C@]4(CO)[C@@H](O)[C@]4(O)C(=O)C(C)=C[C@H]4[C@@]1(O3)[C@H](C)[C@H]2OC(=O)/C=C/C=C/c1ccccc1 |  | 1.33%
C=C[C@H]1CN2CC[C@@H]1C[C@@H]2[C@@H](O)c1ccnc2ccc(OC)cc12 |  | -20.3%
C[C@@H](NCc1cc2ccccc2[nH]1)c1cccc2ccccc12 |  | -22.5%
CC(C)(C)NC(=O)[C@H]1CN(Cc2cccnc2)CCN1C[C@@H](O)C[C@@H](Cc1ccccc1)C(=O)N[C@H]1c2ccccc2C[C@H]1O |  | 1.78%
NC[C@@H]1O[C@H](C23CC4CC(CC(C4)C2)C3)Cc2c1ccc(O)c2O |  | -5.02%
Cc1ccc(NC(=O)Nc2cc(C(F)(F)F)ccc2F)cc1Nc1ccc2c(c1)NC(=O)C2=Cc1ccc[nH]1 | 30.6 µM (active) | 
COc1cc(C(=O)O[C@@H]2CC(C)=CC[C@@]3(C)CC[C@](O)(C(C)C)[C@H]23)ccc1O |  | -10.2%
